Measured values taken from PubChem BioAssay AID1376 (SRMLSC, 2008).
In all, about 220,000 compounds went through this assay and about 530 (0.24%) were called active. This excerpt belongs to a sample that is enriched for actives. Entries with a potency or affinity are not part of this list. Values without a mark were called inactive. Cut-off read from the data, not from the text of the source: active = inhibition above about 13%; inconclusive = no clear call, values can overlap the other calls; inactive = below that.

biological target: Bifunctional protein GlmU (Mycobacterium tuberculosis (strain ATCC 25618 / H37Rv)) (UniProt P9WMN3); experiment: inhibition of mycobacterial GlmU enzyme – biochemical, glucosamine-1-phosphate acetyltransferase (AID 1376);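 note: 0% = complete reaction with vehicle and 100% = reaction without substrate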; conditions: M. tuberculosis GlmU acetyltransferase enzyme assay; active compounds read high;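 tested at 30 µM in the primary screen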
Sequence (P9WMN3 whole entry, looked up): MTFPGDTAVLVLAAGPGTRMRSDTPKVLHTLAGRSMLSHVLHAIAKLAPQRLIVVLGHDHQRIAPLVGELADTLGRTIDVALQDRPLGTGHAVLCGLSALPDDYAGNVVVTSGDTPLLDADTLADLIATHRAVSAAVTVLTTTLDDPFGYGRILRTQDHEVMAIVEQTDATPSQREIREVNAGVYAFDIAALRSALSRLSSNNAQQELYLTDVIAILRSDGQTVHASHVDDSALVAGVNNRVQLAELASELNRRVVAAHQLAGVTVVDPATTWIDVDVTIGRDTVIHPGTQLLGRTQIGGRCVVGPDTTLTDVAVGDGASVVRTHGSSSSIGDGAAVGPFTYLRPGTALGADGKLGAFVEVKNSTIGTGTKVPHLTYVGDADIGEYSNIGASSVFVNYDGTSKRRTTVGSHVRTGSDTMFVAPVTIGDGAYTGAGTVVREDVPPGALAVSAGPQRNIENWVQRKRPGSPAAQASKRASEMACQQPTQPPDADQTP

| Compound | inhibition |
| --- | --- |
| CC(=O)N1CCC(Nc2ccc(C)cc2)CC1 | 14% (active) |
| CNCc1nc2ccccc2[nH]1 | 2.1% |
| Cn1nnc(CC[N+](C)(C)C)n1 | -0.54% |
| O=C(Nc1cccc(Cl)c1)Nc1nnc(CSCCOc2ccc(Cl)cc2)s1 | -7.81% |
| CCC(=O)NCc1c(Cl)cccc1-n1cccc1 | -2.25% |
| O=[N+]([O-])c1cc(CN(CCO)CCO)ccc1O | 1.38% |
| S=c1[nH]nc(COc2ccc3ccccc3c2)o1 | 3.96% |
| O=c1sc(Nc2ccccc2)nc2ccccc12 | 4.04% |
| N#Cc1c(N2CCCC2)nc(N)c2c(N)nc(N3CCCC3)cc12 | -6.67% |
| Cc1cc(C)c(Nc2cc(S(=O)(=O)O)c(N)c3c2C(=O)c2ccccc2C3=O)c(C)c1 | 17.5% (active) |
| CCc1c(C)sc(NC(=O)c2ccco2)c1C(=O)N1CCCCC1 | 0.95% |
| O=C(NCC1CCCO1)c1nc2c(nnn2Cc2ccc(F)cc2)c(=O)[nH]1 (centres undefined) | 13.4% (active) |
| O=C1/C(=C/c2cccs2)SC(=S)N1NS(=O)(=O)c1ccccc1 | 11.6% |
| CC(NCC(O)COCc1ccc(Cl)cc1)c1ccccc1 (centres undefined) | -4.31% |
| Cc1sc2nc(C3CCCCC3)nc(SCC(=O)N3CC(=O)Nc4ccccc43)c2c1C | -0.32% |
| COc1cccc(C2Nc3c(F)cc(Br)cc3C3C=CCC32)c1OC (centres undefined) | 0.44% |
| CCn1c(-c2csc(C(C)C)c2)n[nH]c1=S | 14.3% (active) |
| Cc1ccc(CNC(=O)c2ccc3c(=O)[nH]c4c(C(=O)NCC5CCCO5)sc(=S)n4c3c2)cc1 (centres undefined) | 13.2% (active) |
| COc1ccccc1NS(=O)(=O)c1cc(NC(=O)c2sccc2C)ccc1N1CCCC1 | 0.4% |
| Nc1ccc(C(=O)O)cc1[N+](=O)[O-] | -10.2% |
| Cc1cc(/C=C2\SC(=S)NC2=O)c(C)n1C | 5.92% |
| COc1ccc(OCc2cccc(C(=O)O)c2)cc1 | -3.31% |
| CC(=O)NCc1c(Cl)cccc1-n1cccc1 | -2.69% |
| Cc1ccc(S(=O)(=O)N(C)C)cc1NC(=S)NC(=O)C12CC3CC(CC(C3)C1)C2 | -3.56% |
| Cc1csc(SC(C)C(=O)Nc2ccc(S(=O)(=O)N3CCCC3)cc2)n1 (centres undefined) | -1.61% |

| Compound | inhibition |
| --- | --- |
| Cc1ccc(C)n1-c1cccc(C(=O)O)c1 | 23.5% (active) |
| CCOC(=O)C(NC(C)=O)(OCc1ccccc1)C(F)(F)F (centres undefined) | 1.91% |
| O=C(OC1Cn2c(=O)ccc(=O)n2C1)c1ccc([N+](=O)[O-])cc1 | 1.59% |
| CCS(=O)(=O)N1CCC(C(=O)N2CCN(Cc3ccccc3)CC2)CC1 | -4.26% |
| O=C(Nc1cccc(O)c1)c1cc2nc(-c3ccccc3)cc(-c3ccccc3)n2n1 | 1.52% |
| O=C(NC(=S)NNC(=O)c1ccccc1O)c1cccnc1 | 12.9% (active) |
| CC(C)C1Nc2ccc(C(=O)O)cc2C2C=CCC21 (centres undefined) | 5.77% |
| COc1ccc(O)c(/C=N/NC(=S)Nc2cccc(S(=O)(=O)N(C)C)c2)c1 | -8.22% |
| Cc1ccc(NC(=S)N2CCCCC2CO)cc1C (centres undefined) | -3.71% |
| CCC(C)(C)NC(=O)C(c1ccc(OC)cc1)N(CC1CCCO1)C(=O)CCC(=O)Nc1cc(C)on1 (centres undefined) | 5.67% |
| O=C1CCCN1c1cc(Cl)cc(Cl)c1 | 0.87% |
| Cc1cc(N2CCC(C(=O)NC3CCCCC3)CC2)nc(-c2ccccc2)n1 | 13.9% (active) |
| Cc1nn(Cc2ccccc2)c(=O)n1N(C)c1ncc(C(F)(F)F)cc1Cl | -3.42% |
| CCN(CC)C(=S)SCC(=O)c1ccccc1 | 2.19% |
| O=C(CSc1nnc(-c2ccncc2)n1Cc1ccco1)Nc1nc(-c2ccccc2)cs1 | -0.09% |
| CCn1c(SCC(=O)N2CCc3ccccc32)nnc1-c1c[nH]c2ccccc12 | 6.94% |
| N#Cc1cc(C(=O)c2cc(Cl)ccc2O)cn(CC2CCCO2)c1=O (centres undefined) | 1% |
| CCOc1ccc(-c2cc3cc(OC)c(OC)cc3c(C)n2)cc1 | -1.9% |
| Cc1cc(SCC(=O)N(C)CC(=O)Nc2ccc(F)cc2)nc2ccccc12 | 13.3% (active) |
| CCOC(=O)C1Nc2ccc(C)cc2C2C=CCC12 (centres undefined) | -1.77% |
| Cc1ccc(S(=O)(=O)N2CCCOC2CNC(=O)C(=O)NC2CCCCC2)cc1 (centres undefined) | -5.78% |
| CSc1ccccc1NC(=O)Nc1cccc(Cl)c1 | 1% |
| O=C(CSc1ccc(-c2ccccn2)nn1)NC1CCCCC1 | -1.08% |
| Cc1ccc(NC(=O)CS(=O)CC(=O)NC2CCN(Cc3ccccc3)CC2)c(C)c1 (centres undefined) | 5.17% |
| Cc1ccc(N=Nc2c(=O)[nH]n3c(=O)cc(C)[nH]c23)cc1 | 9.14% |

| Compound | inhibition |
| --- | --- |
| Cc1ccc(N2CCN(C(=O)Nc3cccc([N+](=O)[O-])c3)CC2C)cc1 (centres undefined) | 5.55% |
| CS(=O)(=O)N1CCC(C(=O)Nc2ccc(OCc3ccccc3)cc2)CC1 | 0.13% |
| NNC(=O)c1cc2sccc2s1 | 14% (active) |
| CC1CCc2c(sc3ncn(Cc4ccc(C(=O)O)cc4)c(=O)c23)C1 (centres undefined) | -5.17% |
| Oc1ccc(Cl)cc1/C=N/c1nccs1 | 5.12% |
| O=C(c1ccc(O)cc1)c1ccc(C(=O)O)c(C(=O)O)c1 | 12.8% (active) |
| O=C1NC(=O)N(Cc2ccc(F)cc2)C(=O)/C1=C/c1cccs1 | -2.44% |
| CCOC(=O)C1(Cc2ccc(Cl)cc2)CCN(C(=O)C2CCCO2)CC1 (centres undefined) | 1.7% |
| COc1ccc2c(c1)CCc1c(C(=O)N3CCOCC3)noc1-2 | 13.8% (active) |
| O=c1cc(-c2ccccc2Cl)oc2cccc(O)c12 | 3.22% |
| Cc1cccc(NC(=S)NCc2cccn2C)c1 | 4.86% |
| Fc1ccc(N2CCN(c3ncnc4nc[nH]c34)CC2)cc1 | 4.66% |
| COc1ccc(/C=N/NC(=O)CCC(=O)Nc2ccccc2)cc1OC | -0.28% |
| Cc1cc(C)n(-c2cc(N3CCN(S(=O)(=O)c4ccc(Cl)cc4)CC3)ccc2[N+](=O)[O-])n1 | 5.84% |
| COc1c(C)cc(S(=O)(=O)NC2CC(C)(C)NC(C)(C)C2)c(C)c1C | -0.79% |
| N/C(=N\O)c1ccc(NC(=O)c2cccs2)cc1 | 4.24% |
| COc1ccc(-c2ccc(OC)c([C@H]3[C@H]4C=CC[C@@H](C)[C@@H]4C(=O)N3Cc3ccccc3)c2)cc1C | 1.44% |
| COc1ccccc1NC(=O)N1CCC(c2nnc(SCC(N)=O)n2C)CC1 | 5.75% |
| Cc1cc(/C=N/Nc2ccc([N+](=O)[O-])cn2)c(C)n1-c1ccccc1 | -0.82% |
| O=C(O)C[C@@H]1C(=O)O[C@@H]2C(COC(=O)c3cc(O)c(O)c(O)c3)O[C@@H](OC(=O)c3cc(O)c(O)c(O)c3)[C@@H](OC(=O)c3cc(O)c(O)c4c3[C@H]1[C@H](O)C(=O)O4)[C@H]2OC(=O)c1cc(O)c(O)c(O)c1 (some centres undefined) | 67.3% (active) |
| CSc1ccc(CNc2nnnn2C)cc1 | -1.37% |
| O=C(O)C1Cc2ccccc2CN1C(=O)COc1ccc(Br)cc1 (centres undefined) | 12.6% |
| O=C1C(Cl)=C(Nc2ccc(F)cc2)C(=O)N1CCc1ccccc1 | -4.15% |
| Cc1ccc2cc(CN(CCCN3CCOCC3)C(c3nnnn3Cc3ccco3)C(C)C)c(=O)[nH]c2c1C (centres undefined) | -1.48% |
